Screening data as filed in PubChem.
Glioma ERSR ind = qHTS for Inducers of the Endoplasmic Reticulum Stress Response (ERSR) in Human Glioma: qHTS; U87-MG GRP78 promoter luciferase reporter, 16 h; Potency, µM, without a hit: top-dose activation, hits mostly activators; 420,000 compounds, 0.02% hits; AID 602332, 2012; also: series mostly up to about 76 µM; % of control where 0% means no effect; nearly all actives have a fitted effect of over 35% in size
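Stably transfected U87-MG glioma cells carrying a GRP78-based luciferase sensor; 16 h compound incubation. Luminescence end-point read 10 min after Bright-Glo addition at room temperature.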
12-LOX inh = Primary qHTS assay for inhibitors of human arachidonate 12S-lipoxygenase (ALOX12): Round 2 | Polyunsaturated fatty acid lipoxygenase ALOX12 (Homo sapiens), P18054 | purified 12hLO, xylenol orange hydroperoxide absorbance | Potency, µM (doses to about 108 µM), inactives show top-dose activity change, negative = inhibition, usual class: inhibitors | 580,000 compounds, 1.1% hits | AID 1671190, 2021; also: % is scaled to controls: 0 for no effect and ±100 for the full control effect
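Purified human 12hLO (150 nM final) in 25 mM Hepes, 0.01% Triton X-100, pH 7.0 was preincubated 15 min at room temperature with compound. Then 40 uM arachidonic acid was added, 30 min. Hydroperoxide was read by Fe-XO absorbance ratio 573/405 nm.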
VDR inhibitor = Inhibitors of the vitamin D receptor (VDR): qHTS. Vitamin D3 receptor (Homo sapiens), P11473. AID 504847, 2011. VDR-SRC2-3 peptide fluorescence polarization, 2 h. 400,000 compounds, 0.93% hits. Potency, µM, inactives show max response, negative = inhibition, most hits filed as inhibitors; also: % is scaled to controls: 0 for no effect and ±100 for the full control effect
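After 23 nl compound addition and a short centrifugation, plates sat for 2 hours at ambient temperature; polarization of fluorescence then indicated loss of VDR binding to peptide SRC2-3.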
G9a inh = qHTS Assay for Inhibitors of Histone Lysine Methyltransferase G9a; 350,000 compounds, 8.8% hits; G9a H3K9 monomethylation, AlphaScreen, 2 h; Potency, µM (highest dose often 102 µM), without a hit: at the highest dose activity, negative = inhibition, hits mostly inhibitors; also: % is scaled to controls: 0 for no effect and ±100 for the full control effect; nearly all actives have a fitted effect of over 75% in size
Target sequence (Q96KQ7 913-1193 limits assumed): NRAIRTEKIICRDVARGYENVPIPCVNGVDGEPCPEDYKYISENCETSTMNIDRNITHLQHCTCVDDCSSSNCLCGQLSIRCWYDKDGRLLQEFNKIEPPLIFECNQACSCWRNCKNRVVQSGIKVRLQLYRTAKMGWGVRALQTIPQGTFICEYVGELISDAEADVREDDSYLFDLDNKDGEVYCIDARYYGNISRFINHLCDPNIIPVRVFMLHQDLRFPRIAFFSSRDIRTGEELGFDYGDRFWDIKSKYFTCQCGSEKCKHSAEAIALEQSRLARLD
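Quantitative HTS format: methyltransferase activity on a biotin-tagged H3K9 peptide is measured by AlphaScreen, using a rabbit anti-monomethyl-H3K9 antibody with streptavidin donor and anti-IgG acceptor beads. Final levels are 20 nM enzyme, 500 nM peptide, 20 uM SAM; 2 h RT.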
Sfp PPTase inh = qHTS Assay for Inhibitors of Bacillus subtilis Sfp phosphopantetheinyl transferase (PPTase) | 310,000 compounds, 3.5% hits | AID 1490, 2009 | Potency, µM, without a hit: largest response in the series, negative = inhibition, most hits filed as inhibitors | Biochemical Sfp PPTase activity, qHTS;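 also: the enzyme is Sfp with the accession as filed and its product quenches rhodamine fluorescence; 0% = enzyme reaction without inhibitor and -100% = no enzyme wells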
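Sfp 15 nM + cpd, 15 min RT; start w/ rhodamine-CoA 5 uM, BHQ-2-YbbR 12.5 uM (final); 50 mM Hepes pH 7.6, 10 mM MgCl2, 0.01% NP-40, 0.01% BSA; read 525/598 nm at 0 and 30 min.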
Active calls of the source: *; ? = inconclusive; / = no result shown; ! = repeats disagree; [ ] = another dose, or the depositor's remark. The sample as a whole holds a higher share of hits than the screen did. Calls follow the shape of the dose curve; as a rule, active = well fitted curve in the direction sought with a large enough effect; inconclusive = small, poorly fitted or top-dose-only effect, or another doubt; inactive = no such curve, though single readings can be large; an effect the other way counts as inactive or inconclusive. Potency is read from the fitted curve at half-maximal effect.

SMILES | Glioma ERSR ind | 12-LOX inh | VDR inhibitor | G9a inh | Sfp PPTase inh
Cc1cccc(OCC(=O)N2[C@H]3CC[C@@H]2c2cnc(-c4ccc(F)cc4)nc2C3)c1 | / | 25% | / | / | /
Cc1ccc(-n2c(-c3nn(C)c(C)c3Cl)n[nH]c2=S)cc1 | -4% | 32µM* | 4% | ? | 56µM*
CN1c2ncccc2CN(Cc2ccccc2)CC[C@H]1CO | / | 228%[176 µM] | / | / | /
O=C(c1ccoc1)N1CCC2(CC1)NCc1ccccc1-n1ccnc12 | / | 49% | / | / | /
C=CCN1CC[C@]23c4c5ccc(O)c4O[C@H]2C(=O)CC[C@@]3(O)[C@H]1C5 | 2% | 2% | -4% | 40µM*! | 10%
Cc1cc(C=C2C(=O)N(C)C(=S)N(C)C2=O)c(C)n1-c1ccncc1 | -4% | 145% | ? | 50µM* | 40µM*
Cn1cc(C(=O)Nc2ccncc2)c2ccccc21 | / | 32% | / | / | /
O=C1NC(=S)NC(=O)C1=Cc1ccc2c(c1)CCN2CCCCl | -3% | / | ? | 10µM* | 16µM*
CN1CCC(=O)C2CCCCC21 (stereo not drawn) | / | -7% | / | / | /
O=C(O)Cn1cc(/C=C2\C(=O)NC(=O)N(c3ccc(F)cc3)C2=O)c2ccccc21 | / | / | / | 50µM* | -4%
CCCc1nc2ccccc2c(=O)n1-c1cccc(OC)c1 | -1% | -18% | 12% | 25% | 6%
C#C[C@H]1CN2CC[C@H]1C[C@@H]2CNC(=O)c1ccc2ccccc2c1 | / | 6%[176 µM] | / | / | /
O=C(Nc1cccc(F)c1)N1CC2(CCNCC2)C1 | -2% | ? | 40µM* | -6%[12.7 µM] | ?
CCOP(=S)(OCC)Oc1cc(C)oc(=O)c1 | 0% | -6% | 79µM* | / | 20µM*
CCCc1nc2ccccc2c(=O)n1-c1ccc(OC)cc1 | -4% | -3% | 6% | 16%[2.33 µM] | 8%
CN1C(=O)/C(=C\N2CCc3ccccc32)C(=O)NC1=S | -1% | -22% | -1% | ? | 35µM*
O=C1CO[C@H]2CN(C3CCOCC3)C[C@H]2N1Cc1ccccn1 | / | 33%[176 µM] | / | / | /
C1CC2CCC1CNC2 | / | 53% | / | / | /
Cc1ccc(-c2n[nH]c(=S)n2-c2ccccc2)cc1 | -2% | -47% | 6% | 1.3µM* | 79µM*
C1CCN(C2CCCNC2)CC1 (stereo not drawn) | / | 9% | / | / | /
C#C[C@H]1CN2CC[C@H]1C[C@@H]2COC(=O)Nc1ccc(OC(F)(F)F)cc1 | / | 45%[176 µM] | / | / | /
CCN(CC)c1ncnc2c1ncn2[C@@H]1O[C@H](COP(=O)(O)OP(=O)(O)C(Br)(Br)P(=O)(O)O)[C@@H](O)[C@H]1O | -2% | / | 11% | 30µM*! | /
Nc1c(C(=O)NCc2ccco2)c2nc3ccccc3nc2n1Cc1ccc(F)cc1 | -4% | 20% | -9% | 6%[12.7 µM] | -74%
CC(=O)OCC[N+](C)(C)C | -1% | ? | -11% | 16%[59 µM] | 20%
Cc1ccc(CCNC(=O)C2CCCN(Cc3nc(-c4cccc(Cl)c4)oc3C)C2)cc1 (stereo not drawn) | -2% | ? | 89µM* | -33%[59 µM] | /
COc1ccccc1N1CCN(Cc2cccc(OC)c2O)CC1 | 0% | ? | ? | 45µM* | 2%
CC=C(C)C1(CCC)C(=O)NC(=S)NC1=O | -3% | 32µM* | -4% | / | /
CC1CCCC(NC(=O)COC(=O)c2cn(C)c3ccccc23)C1C (stereo not drawn) | -3% | -16% | 5% | 21%[12.7 µM] | /
Nc1ccc(Cl)c(Cl)c1 | -4% | 1% | 0% | / | /
C=C(C)[C@@H]1CC=C(C=O)CC1 | / | -4%[176 µM] | / | / | /
